This excerpt belongs to a sample that is enriched for hits.
TTR transcr act – TTR transcription activators in neuroblastoma reporter cells, primary screen, cell-based, luminescence, SH-SY5Y, TTR promoter Gaussia luciferase | activation, % at 16.7 µM | 92,000 compounds, 1.3% hits | 100% = recombinant luciferase protein wells;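 active = activation above the mean of all tested compounds plus 3 SD, cut at about 9.5% in these data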;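 note: cells exposed to compounds for one day before reading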
HuH7 TTR inh – TTR promoter reporter inhibitors in hepatoma cells, counter-screen for TTR transcription activator project, cell-based, luminescence, HuH7 hepatoma; inhibition, % at 16.7 µM; AID 1117279, 2014; HuH7 TTR promoter-Gaussia luciferase reporter; 1,100 compounds, 4% hits; shares compounds with TTR transcr act;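 active = average inhibition above the solvent-only control wells' mean plus 3 SD, cut at about 15% in these data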;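 note: inhibitors lower well luminescence so higher value means more inhibition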
TTR up confirm – TTR transcription activators, retest, confirmation, cell-based, luminescence, SH-SY5Y, triplicate; shares compounds with TTR transcr act; SHSY5Y TTR promoter Gaussia luciferase; 100% = purified Lucia enzyme wells, no cells; activation, % at 16.7 µM; 1,100 tested, under 10 active;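 active = mean activation above a set limit taken from the earlier primary screen, cut at about 11% in these data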
Large screens that a line does not name were inactive (follow-up assays come after a bar, where shown).

CC(=O)Oc1ccc(/C(C)=N/N2CCN(Cc3ccc(C)cc3)CC2)cc1	none
CCOCCCNC(=O)CCNC(=O)c1cc(OC)c(OC)c(OC)c1	none
Cc1ccc(N2C(=O)CC(Cn3nc(C)cc3C)C2=O)cc1 (centres undefined)	none
CCOC(=O)c1ccc(NC(=O)CSc2nc(SC)ns2)cc1	none
Cc1cc(CN2C(=O)c3ccccc3C2=O)on1	TTR transcr act 15 | HuH7 TTR inh inactive | TTR up confirm inactive
COc1ccc(CCC(=O)N2CCN(C3CCCCC3)CC2)cc1	TTR transcr act 14 | HuH7 TTR inh inactive | TTR up confirm inactive
CCCC(=O)NNC(=O)c1ccoc1C	TTR transcr act 17 | HuH7 TTR inh inactive | TTR up confirm inactive
S=C(NCCc1ccccc1)Nc1c(Cl)cccc1Cl	none
Cc1ccc(CNC(=O)CS(=O)(=O)Cc2nc(-c3ccc(C)cc3)oc2C)cc1	none
Cc1ccsc1C(=O)OCC(=O)NCc1ccccc1	none
Cc1ccc(CCNC(=O)CCNS(=O)(=O)c2ccc3c(c2)c(=O)n(C)c(=O)n3C)cc1	TTR transcr act 9.9 | HuH7 TTR inh inactive | TTR up confirm inactive
Cc1cnc(NC(=O)C2(C)CCN2C(=O)C(C)C)s1 (centres undefined)	none
CCC[C@H]1[C@@H](OC(=O)Oc2ccc([N+](=O)[O-])cc2)CC[C@@]23CCCN2C(=O)CCC[C@@H]13	none
CC(C)C[C@H](NC1(C(=O)NC2CCCCC2)CCN(C)CC1)C(=O)NCC(c1ccccc1)c1ccccc1	none
Cc1ccc(S(=O)(=O)N2CCN(CCc3ccncc3)CC2)cc1	none
Cc1ccc(C(=O)Nc2ccc(OCc3ccccc3)cc2)s1	none
CCn1nc(C)cc1C(=O)Sc1cccc(Br)c1	none
OC(CNCC1COc2ccccc2O1)COc1ccc(Cl)cc1 (centres undefined)	none
O=C(Nc1ccc(C(O)(C(F)(F)F)C(F)(F)F)cc1)c1ccccc1C(F)(F)F	none
Cc1cccc(C(=O)c2ccccc2C(=O)O)c1	TTR transcr act 11 | HuH7 TTR inh inactive | TTR up confirm inactive
C=CCn1cc(-c2cccc(Cl)c2)cc(C#N)c1=O	none
CC1=C(C(=O)N(C(C)C)C(C)C)CC(CC(=O)NCc2cccs2)C(=O)N1Cc1ccc(F)cc1 (centres undefined)	none
Cn1nnnc1SCc1nc2ccccc2[nH]1	none
CC1CCN(C(=O)c2ccc(COc3ccccc3Cl)o2)CC1	none
CSc1ncccc1C(=O)OCc1c(F)cccc1Cl	none
COc1ccccc1C(=O)C1CCCN(C(=O)c2ccc3c(c2)OCCO3)C1 (centres undefined)	none
CC(C)CN(C(=O)c1cc(Cl)nc2ccccc12)C1CCS(=O)(=O)C1 (centres undefined)	none
COC(=O)CN1C(=O)[C@H]2[C@@H](/C=C/c3ccccc3)N3C(=O)CN(CCO)C(=O)[C@@]3(Cc3ccccc3)[C@H]2C1=O	none
Cc1ccc(CNc2ncnc3[nH]ncc23)cc1	none
Cc1ccc2c(n1)sc1c(-c3ccccc3)c(C#N)c(N)nc12	none
CCN(Cc1cnn(C)c1)C(=O)c1ccc2nc(Cc3ccccc3F)oc2c1	none
C=CC[C@@H](CC(=O)NCCO)C(=O)N[C@@H](C)COC(=O)[C@@H](CC=C)Cc1ccc(F)cc1	TTR transcr act 20.5 | HuH7 TTR inh inactive | TTR up confirm inactive
COC(=O)[C@@]12C[C@@H](CC(=O)NCc3cccc(C(F)(F)F)c3)C(=O)N(Cc3cccc4ccccc34)C1=CCC(C)(C)C2	none
O=Cc1ccc(OCc2ccc3c(c2)OCO3)cc1	TTR transcr act 9.8 | HuH7 TTR inh inactive | TTR up confirm inactive
Cc1ccc([C@H]2C[C@H](O)[C@@H](n3cc(COC(=O)c4ccccc4)nn3)CN2Cc2cccs2)cc1	none
Cc1cc(NC(=O)CCC(=O)N(Cc2ccco2)C2(C(=O)NC3CCCC3)CCCCC2C)no1 (centres undefined)	none
CSCCC(c1nnnn1C1CCCC1)N1CCN(C/C=C/c2ccccc2)CC1 (centres undefined)	none
Cn1c(CC(=O)NNC(=O)c2cncc(Br)c2)nc2ccccc21	none
O=C(O)CC1(C(=O)O)CCCC1	none
Cc1ccc([N+](=O)[O-])cc1NC(=O)CNC1CCCCC1	TTR transcr act 17 | HuH7 TTR inh inactive | TTR up confirm inactive
O=S(=O)(NCc1cc(-c2ccc(Cl)cc2)no1)c1ccc(Cl)cc1	none
Cc1nc2cc(-c3ccccc3)nn2c(C)c1CCC(=O)NC(C)c1ccc2c(c1)OCCO2 (centres undefined)	none
Cc1cccc(-c2noc(-c3ccoc3C)n2)c1	none
CN1CCN(NC(=O)c2ccc(COc3ccccc3Br)o2)CC1	none
O=[N+]([O-])c1cccc(-c2noc(-c3ccco3)n2)c1	TTR transcr act 12 | HuH7 TTR inh 15 | TTR up confirm inactive
Cc1cc(=O)oc2cc(OCC#N)ccc12	none
CCn1c(CCNC(=O)c2ccccc2Cl)n[nH]c1=S	TTR transcr act 22 | HuH7 TTR inh inactive | TTR up confirm inactive
CCN1C(=O)c2cccc3c(S(=O)(=O)N4CCC(C)CC4)ccc1c23	none
O=C(OCN1C(=O)c2ccccc2C1=O)c1cccc(S(=O)(=O)N2CCOCC2)c1	none
Cc1ccccc1CN1CCCCC(NC(=O)c2ccc(F)cc2)C1=O (centres undefined)	none
COc1ccc([C@@H]2[C@@H]3C(=O)N(C(C)(C)C)C(=O)[C@@H]3[C@]3(C)C(=O)N(c4cccc(Cl)c4)C(=O)N23)cc1	none
CC(C)CN1C(=O)C[C@@]2(C(=O)N(C)c3ccc(NC(=O)C(F)(F)F)cc32)C1c1ccccc1 (some centres undefined)	none
O=C(Cn1nc(C(F)(F)F)c2c1CCCC2)NCc1ccco1	TTR transcr act 14.5 | HuH7 TTR inh inactive | TTR up confirm inactive
CSC1=NCCN1C(=O)C(C)Oc1ccccc1 (centres undefined)	none
CCOC(=O)C1C(=O)CC(C)(O)C(C(=O)OCC)C1c1cccc(OC)c1 (centres undefined)	none
COC(=O)c1cnc(NNS(=O)(=O)c2ccc(Cl)cc2)nc1C(F)(F)F	TTR transcr act 11 | HuH7 TTR inh inactive | TTR up confirm inactive
COc1ccc(NC(=O)CC2SC(N3CCCC3)=NC2=O)cc1Cl (centres undefined)	none
Clc1cccc(-c2nc3ccc(Br)cn3c2Cc2ccccc2)c1	none
CCOC(=O)C1CCN(C(=O)c2cc3c(=O)n4ccccc4nc3n2C)CC1	none
O=c1[nH]c(C(F)(F)C(F)(F)C(F)(F)F)no1	none
CCn1cc(CNC(=O)CC2C(=O)NCCN2CC(c2ccccc2)c2ccccc2)cn1 (centres undefined)	none
NC(=O)c1nsc(C(=O)N(Cc2cccnc2)C(C(=O)NC2CCCC2)c2ccc(F)cc2)c1N (centres undefined)	none
O=C(NC1CC1)C(Cl)c1ccccc1 (centres undefined)	none
C#CCNC(=O)C[C@H]1C[C@@]2(C(=O)OC)C(=C[C@H](C(C)C)O[C@@H]2C2CC2)N(CCCCCCCC)C1=O	none
Cn1nc(CC(=O)NC2CCCCC2)c2ccccc2c1=O	TTR transcr act 10 | HuH7 TTR inh inactive | TTR up confirm inactive
C=CC[C@@H](CC(=O)N[C@H](CO)Cc1ccccc1)C(=O)N[C@@H](C)COC(=O)[C@@H](CC=C)Cc1ccc(F)cc1	none
O=C(OCc1cn(Cc2c(F)cccc2F)nn1)N1CCCC1	none

Screens as filed in PubChem.
